Our source for the Potency values is PubChem BioAssay (Tox21).

Each structure is given as a SMILES string. Where “and” joins values, the source holds several entries; their conditions need not be identical. Identical values can stand only once. Inconclusive results are not listed. Calls of active or inactive are those of the source. The call rests on the fitted dose curve; in most records, active means well fitted cell-killing curve with a large enough effect in the repeat runs; inconclusive means weak or mixed curves, or effect the other way; inactive means flat fitted curve, though single readings scatter.

Test [1] in a line: cAMP Responsive Elements (CRE) small molecule antagonists, cell-based qHTS assay: qHTS cell viability counter screen (AID 2060913). Further: nearly all actives have a fitted effect of over 40% in size. In outline:
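CRE-bla HEK293T cells were seeded in assay medium with 10% dialyzed FBS, incubated 18 hrs at 37 C, then exposed to compounds plus 0.25 uM final NKH477 for 3 hrs. Viability was read by CellTiter-Glo luminescence after 30 min, in the same wells.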
Background: In qHTS, concentration-response curves come from the screen itself.

Test [2] is described as follows: cAMP Responsive Elements (CRE) small molecule agonists, cell-based qHTS assay: qHTS cell viability counter screen (AID 2060914). Further: nearly all actives have a fitted effect of over 50% in size. In outline: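 In the same wells as the reporter read, viability of CRE-bla HEK 293T cells was quantified by CellTiter-Glo luminescence after a 3 h compound exposure.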
Potency means the concentration at half of the fitted maximal effect.

As for `C/C=C1/C(=O)C[C@H]2[C@@H]3CCC4=CC(=O)CC[C@]4(C)[C@H]3CC[C@]12C`, the Potency entry in test [1] and in test [2] was “inactive” throughout.
Regarding `COC(=O)c1cc(Cl)ccc1OC`, the Potency result in test [1] and in test [2] was “inactive” in each case.
Consider `O=C(O)Cc1c(Cl)ccc(Cl)c1Cl`, for which the Potency result in test [1] and in test [2] was “inactive” in each case.
`Cc1ccc(O)c([C@H](CCN(C(C)C)C(C)C)c2ccccc2)c1`: the Potency entry in test [1] and in test [2] was “inactive” throughout.
As for `CCCc1c2oc(C(=O)O)cc(=O)c2cc2c(=O)cc(C(=O)O)n(CC)c12`, the Potency entry in test [1] and in test [2] was “inactive” in each case.
Turning to `CCCCC(CC)CCC(CC(C)C)OS(=O)(=O)O` (stereo not drawn), the Potency result in test [1] and in test [2] was “inactive” in each case.
As for `CCOc1ccc(NC(=O)OC(C)C)cc1OCC`, the Potency result in test [1] and in test [2] was “inactive” each time.
Consider `CNCCS(=O)(=O)O`, for which the Potency entry in test [1] and in test [2] was “inactive” in each case.
As to `CCCCCCCCCCCCCC[N+](C)(C)Cc1ccccc1`, the Potency in test [1] was 55.3 µM (active) and 26.6 µM (active) and 15.8 mM (active); in test [2] it was 22 µM (active) and 11.9 µM (active).
For the compound `c1cc[c]([Bi]([c]2ccccc2)[c]2ccccc2)cc1`, the Potency entry in test [1] and in test [2] was “inactive” each time.
With `O=C1CCCc2c(O)cccc21`, the Potency result in test [1] and in test [2] was “inactive” in each case.
For the compound `CCCCCCC(C)O` (stereo not drawn), the Potency entry in test [1] and in test [2] was “inactive” throughout.
`CCCCCOC(=O)Nc1nc(=O)n([C@@H]2O[C@H](C)[C@@H](O)[C@H]2O)cc1F`: the Potency entry in test [1] and in test [2] was “inactive” throughout.
On to `CCOC(=O)[C@H](C)O`, for which the Potency result in test [1] and in test [2] was “inactive” each time.
